A short description of assay [1]: HepG2 liver cancer cell viability effects, profiling panel, resazurin fluorescence, 24 h, PK04 Diversity Set (AID 1172). The settings on record: higher = more signal. A general note: Alamar Blue is a resazurin reagent that responds to reducing activity.
Assay [2] can be described thus: basal S. cerevisiae growth modulation, no modifier, primary screen, OD600, strain BY4716, 24 h, basal condition (AID 1173). As to conditions: OD600, 24 h, higher = more signal, called active from +8 up or from −8 down.
Assay [3] can be described thus: MM1S myeloma cell viability, profiling panel, resazurin fluorescence, basal, 24 h, PK04 Diversity Set (AID 1174).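 Further: MM1S multiple myeloma cell line.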 The settings on record: higher = more signal, called active from +8 up or from −8 down.
In assay [4] the target is Dihydroorotate dehydrogenase (quinone), mitochondrial (Plasmodium falciparum (isolate 3D7)) (UniProt Q08210). The assay can be described thus: PfDHODH enzyme inhibitors, primary screen, biochemical, C-terminal His tag, absorbance 600 nm (AID 1175).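 Further: recombinant parasite enzyme with a five histidine tag at its C terminus.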 The settings on record: DCIP absorbance 600 nm, higher = more signal, called active from +8 up or from −8 down.
Dihydroorotate dehydrogenase (quinone), mitochondrial (Plasmodium falciparum (isolate 3D7)), sequence (Q08210 whole entry, looked up): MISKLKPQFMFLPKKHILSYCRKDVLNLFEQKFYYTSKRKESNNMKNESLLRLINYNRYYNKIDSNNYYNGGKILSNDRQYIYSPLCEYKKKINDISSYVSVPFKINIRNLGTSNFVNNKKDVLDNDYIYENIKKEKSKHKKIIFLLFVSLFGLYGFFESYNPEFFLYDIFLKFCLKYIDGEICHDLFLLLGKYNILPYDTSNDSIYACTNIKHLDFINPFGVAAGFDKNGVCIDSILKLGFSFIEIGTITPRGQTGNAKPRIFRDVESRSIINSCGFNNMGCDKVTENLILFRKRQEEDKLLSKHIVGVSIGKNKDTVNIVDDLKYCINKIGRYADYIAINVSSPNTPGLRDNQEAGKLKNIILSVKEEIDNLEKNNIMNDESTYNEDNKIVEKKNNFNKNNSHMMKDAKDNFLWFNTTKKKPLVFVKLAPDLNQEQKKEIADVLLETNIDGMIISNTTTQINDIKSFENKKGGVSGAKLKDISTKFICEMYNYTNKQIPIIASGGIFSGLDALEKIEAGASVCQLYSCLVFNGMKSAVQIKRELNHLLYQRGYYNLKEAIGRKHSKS
Assay [5] in a line: P. aeruginosa biofilm formation inhibitors, primary screen, strain PAO1, LB-PBS medium, absorbance 600 nm (AID 1176). As to conditions: P. aeruginosa PAO1 growth/biofilm, A600, 12 h; higher = more signal.
The nature of assay [6]: S. cerevisiae RM11-1a growth modifiers, primary screen, strain RM11-1a, OD600, basal, 24 h (AID 1177).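 Further: cultures grown under basal conditions with no added stressor.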 The settings on record: OD600, 24 h, higher = more signal, called active from +8 up or from −8 down.
Assay [7] is described as follows: E. coli acrAB mutant growth effects, primary screen, E. coli filamentation inducers, strain DRC39, OD650, 24 h (AID 1178).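 Further: growth measured as culture turbidity by optical density at 650 nm.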 As to conditions: higher = more signal, called active from +8 up or from −8 down.
The nature of assay [8]: E. coli acrAB mutant growth effects, primary screen, E. coli filamentation inducers, strain DRC39, OD650, 48 h (AID 1179).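 Further: screen aims at cell division blockers that make cells filament.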 As to conditions: E. coli DRC39 delta-acrAB growth, higher = more signal, called active from +8 up or from −8 down.
Assay [9] is described as follows: RPMI8226 myeloma cell viability, profiling panel, resazurin fluorescence, basal, 24 h, PK04 Diversity Set (AID 1180).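 Further: RPMI8826 multiple myeloma cell line at 5000 cells per well.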 As to conditions: higher = more signal.
Assay [10] addresses E3 ubiquitin-protein ligase XIAP (Homo sapiens) (UniProt P98170). Put plainly: XIAP binders, primary screen, biophysical, small-molecule microarray, fluorescence 635 nm (AID 1181).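 Further: score merges 667 nm emission and signal to noise over triplicate slides.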 The settings on record: small-molecule microarray binding, higher = more signal.
The test system of assay [11] is XIP peptide (Xip251-270) binding. The assay can be described thus: small-molecule binders of XIP peptide, primary screen, biochemical, small-molecule microarray, fluorescence 635/667 nm, 0.1 µg/mL protein (AID 1182). The settings on record: fluorescent protein binding, 635 nm, higher = more signal, called active from +8 up or from −8 down.
The test system of the next assay is XIP peptide (Xip251-270). The assay can be described thus: small-molecule binders of XIP peptide, primary screen, biochemical, small-molecule microarray, fluorescence 635/667 nm, 0.5 µg/mL protein (AID 1183). The settings on record: small-molecule microarray binding, fluorescence 635 nm; higher = more signal.
Assay [12] can be described thus: Plasmodium falciparum growth inhibition, primary screen, strain 3D7, DAPI fluorescence, 100 nL (AID 1184).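 Further: parasites grown inside human red blood cells in medium with human serum.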 As to conditions: P. falciparum 3D7 growth, 3 d, higher = more signal.
The target in assay [13] is Homeobox protein Hox-A13 (Mus musculus) (UniProt Q62424). Put plainly: inhibitors of HoxA13-DNA binding, primary screen, biochemical, fluorescence polarization, labeled oligonucleotide (AID 1185). As to conditions: 15 min, higher = more signal, called active from +8 up or from −8 down. In general terms: In fluorescence polarisation assays a small probe gives low polarisation when free and higher when bound to something large.
Homeobox protein Hox-A13 (Mus musculus), sequence (Q62424 whole entry, looked up): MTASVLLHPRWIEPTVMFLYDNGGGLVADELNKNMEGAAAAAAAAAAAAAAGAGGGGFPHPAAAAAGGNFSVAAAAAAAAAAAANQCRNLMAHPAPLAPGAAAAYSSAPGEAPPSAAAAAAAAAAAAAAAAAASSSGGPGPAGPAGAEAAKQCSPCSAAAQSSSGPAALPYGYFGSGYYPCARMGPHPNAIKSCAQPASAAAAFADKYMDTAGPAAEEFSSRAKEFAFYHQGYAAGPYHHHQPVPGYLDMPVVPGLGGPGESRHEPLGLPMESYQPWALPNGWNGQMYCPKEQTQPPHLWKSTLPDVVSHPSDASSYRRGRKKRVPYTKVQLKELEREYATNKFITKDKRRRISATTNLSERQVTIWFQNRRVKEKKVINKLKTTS

Assay [14] can be described thus: inhibitors of hydroxyurea-induced Chk1 phosphorylation, primary screen, imaging, HeLa, phospho-Chk1 antibody, percent positive cells (AID 1186). The settings on record: hydroxyurea-induced phospho-Chk1 immunofluorescence imaging, higher = more signal.
A short description of assay [15]: inhibitors of hydroxyurea-induced Chk1 phosphorylation, primary screen, imaging, HeLa, phospho-Chk1 nuclear intensity (AID 1187). As to conditions: hydroxyurea-induced phospho-Chk1 immunofluorescence imaging, higher = more signal.

Calls of active or inactive are those of the source. Unless noted, how the calls were made is not given here.

E3 ubiquitin-protein ligase XIAP (Homo sapiens), sequence (P98170 whole entry, looked up): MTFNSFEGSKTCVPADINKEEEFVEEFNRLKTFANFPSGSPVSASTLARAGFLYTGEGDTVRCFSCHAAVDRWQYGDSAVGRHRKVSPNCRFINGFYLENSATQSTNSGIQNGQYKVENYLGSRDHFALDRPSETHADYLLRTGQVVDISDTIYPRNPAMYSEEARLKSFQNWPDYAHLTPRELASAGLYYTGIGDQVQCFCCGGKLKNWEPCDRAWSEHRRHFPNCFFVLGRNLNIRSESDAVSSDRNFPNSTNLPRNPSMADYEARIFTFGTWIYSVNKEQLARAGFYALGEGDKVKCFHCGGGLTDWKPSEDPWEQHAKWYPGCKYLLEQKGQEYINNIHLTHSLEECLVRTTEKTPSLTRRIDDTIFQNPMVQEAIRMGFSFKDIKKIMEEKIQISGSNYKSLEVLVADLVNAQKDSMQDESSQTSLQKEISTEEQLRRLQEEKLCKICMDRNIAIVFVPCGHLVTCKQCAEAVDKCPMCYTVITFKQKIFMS

For the molecule `Cc1ccc(N2C(=O)c3ccccc3[C@](C)(C(=O)NCCN3CCOCC3)[C@@H]2c2ccc(CO)cc2)nc1`, the z-score is -0.946 in [1]; -0.574 (inactive) in assay [2]; 0.438 (inactive) in [3]; 0.31 (inactive) in assay [5]; 0.548 (inactive) in assay [6]; -0.0943 (inactive) in assay [7]. Also, the z-score is -0.126 (inactive) in assay [8]; 0.274 in assay [9]; -0.855 in assay [12]; -1.9 (inactive) in assay [13]; -0.217 (inactive) in [14]; -0.163 (inactive) in assay [15]. In addition, the composite z-score in [4] was 0.255 (inactive); in assay [10], 0.086; in assay [11] it was -0.772 (inactive); in the assay with XIP peptide (Xip251-270) it was 0.471.

With `CN1C(=O)C2C=CC(C(O)c3ccccc3)N(NC(=O)OC(C)(C)C)C2C1=O` (centres undefined), the z-score in [1] was -1.24; in assay [2] it was 1.34 (inactive); in [3], -0.749 (inactive); in assay [5], 0.31 (inactive); in assay [6], 1.18 (inactive); in assay [7], -0.68 (inactive). For the same molecule, the z-score in assay [8] was -0.454 (inactive); in assay [9], -0.0265; in assay [12], -0.305; in [13], -0.867 (inactive); in assay [14], 0.253 (inactive); in assay [15] it was -0.0164 (inactive). Also, the composite z-score in assay [4] is 0.802 (inactive); in [10] it was 0.0338; in [11], 0.4 (inactive); with XIP peptide (Xip251-270) it was 0.886.

For the molecule `O=C1C2C=CC(C(O)c3ccccn3)N(Nc3ccccc3F)C2C(=O)N1c1ccccc1` (centres undefined), the z-score in assay [1] was 0.248; in assay [2] it was -0.166 (inactive); in assay [3] it was -0.497 (inactive); in [5] it was 0.378 (inactive); in assay [6] it was -0.0396 (inactive); in assay [7] it was -0.628 (inactive). For the same molecule, the z-score is 0.292 (inactive) in assay [8]; -0.0768 in assay [9]; -0.0664 in [12]; -2.54 (inactive) in [13]; -0.0045 (inactive) in [14]; -0.176 (inactive) in assay [15]. Moreover, the composite z-score was 0.761 (inactive) in assay [4], 0.0521 in assay [10], -0.035 (inactive) in assay [11] and 0.796 in the assay on XIP peptide (Xip251-270).

`CN1C(=O)C2C=CC(C(O)c3ccc(Br)cc3)N(Nc3ccccc3)C2C1=O` (centres undefined): the z-score in [1] was 0.0752; in [2], -0.348 (inactive); in [3], -0.26 (inactive); in assay [5], 0.434 (inactive); in assay [6] it was 0.732 (inactive); in assay [7], -0.398 (inactive). Also, the z-score in assay [8] is -0.413 (inactive); in [9], 0.296; in assay [12] it was 0.672; in assay [13], -1.23 (inactive); in assay [14], 0.247 (inactive); in assay [15], -0.122 (inactive). Further, the composite z-score was -0.125 (inactive) in [4], -0.0773 in [10], -0.115 (inactive) in [11] and 0.0244 with XIP peptide (Xip251-270).

Turning to `O=C1OCC=C[C@H]2OC34C=CCN(c5ccc(Cl)cc5)C(=O)[C@H]3N(CCCO)C(=O)[C@@H]4[C@@H]12` (some centres undefined), the z-score in assay [1] is -0.458; in [2] it was -0.857 (inactive); in assay [3], -0.393 (inactive); in [5], 0.276 (inactive); in assay [6], 0.123 (inactive); in [7] it was 0.958 (inactive). The z-score was 0.579 (inactive) in assay [8]; 0.0679 in assay [9]; -1.39 in assay [12]; -2.31 (inactive) in assay [13]; -0.0921 (inactive) in [14]; -0.389 (inactive) in assay [15]. Besides, the composite z-score in assay [4] is -0.486 (inactive); in [10], 0.0593; in assay [11], 1.92 (inactive); in the assay on XIP peptide (Xip251-270), -0.501.

For `NC(=O)NCC#Cc1ccc2c(c1)[C@]1(C(=O)N2)[C@H](C(=O)NC[C@H](O)c2ccccc2)[C@H]2C(=O)O[C@H](c3ccccc3)[C@H](c3ccccc3)N2[C@@H]1c1ccccc1OCCO`, the z-score in assay [1] is 0.217; in [2], 0.328 (inactive); in [3], 0.56 (inactive); in assay [5], 1.08 (inactive); in [6], 0.915 (inactive); in assay [7] it was 1.01 (inactive). Moreover, the z-score in [8] is 0.0227 (inactive); in [9] it was 0.225; in assay [12], -1.32; in assay [13] it was -3.41 (inactive); in assay [14] it was -0.228 (inactive); in assay [15], -0.374 (inactive). For the same molecule, the composite z-score in assay [4] was 0.833 (inactive); in assay [10], 0.0864; in assay [11], 0.635 (inactive); with XIP peptide (Xip251-270) it was 0.799.

On to `O=C1OCC=C[C@H]2OC34C=CCN(c5ccc6ccccc6c5)C(=O)[C@H]3N(CCO)C(=O)[C@@H]4[C@@H]12` (some centres undefined), for which the z-score in assay [1] is -0.147; in assay [2], -0.204 (inactive); in assay [3], 0.0073 (inactive); in [5], -0.649 (inactive); in [6], 0.195 (inactive); in assay [7], -0.246 (inactive). Moreover, the z-score in assay [8] is -0.118 (inactive); in assay [9], 0.403; in assay [12], 0.666; in assay [13], -5.78 (inactive); in [14] it was 0.0775 (inactive); in [15] it was 0.219 (inactive). The composite z-score was -1.47 (inactive) in [4], 0.0896 in [10], 0.594 (inactive) in assay [11] and 0.605 in the assay on XIP peptide (Xip251-270).

Turning to `CCOC(=O)C=Cc1cccc(OC)c1O`, the z-score in [1] is -0.537; in assay [2] it was -6.47 (inactive); in assay [3], -0.649 (inactive); in [5], -2.06 (inactive); in assay [6], -1.34 (inactive); in assay [7], -0.597 (inactive). Also, the z-score in [8] was -1.03 (inactive); in [9], -1.07; in [12], -1.24; in assay [13] it was -0.697 (inactive); in assay [14] it was -1.68 (inactive); in [15] it was -1.49 (inactive). In addition, the composite z-score in [4] is -1.15 (inactive); in assay [10], 0.0036; in assay [11] it was 0.0682 (inactive); in the assay with XIP peptide (Xip251-270), 0.36.

On to `C=CCN1C(=O)[C@@]2(O[C@@H](CCO)[C@H]([Si](C)(C)c3ccc(OC)cc3)[C@H]2C)c2cc(N3C(=O)COc4ccccc43)ccc21`, for which the z-score is -6.28 in assay [1]; 0.445 (inactive) in assay [2]; -8.85 (active) in assay [3]; -0.258 (inactive) in assay [5]; 3.31 (inactive) in assay [6]; 1.09 (inactive) in [7]. The z-score in [8] is 0.338 (inactive); in [9], -6.27; in assay [12] it was -2.68; in assay [13], -4.65 (inactive); in assay [14] it was -1.39 (inactive); in [15] it was -0.883 (inactive). Besides, the composite z-score is 0.428 (inactive) in assay [4], -0.031 in [10], 1.28 (inactive) in [11] and 0.623 with XIP peptide (Xip251-270).

These data come from PubChem BioAssay.
